This passage reports growth results from PubChem BioAssay (NCI).

This is part of a sample that, as a whole, favours compounds with a hit. Of some 83,000 tested, about 20% had one in any assay.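 The endpoint reported here, percent growth, reads 100 for growth as untreated, 0 for no net growth and -100 for all cells dead.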 A number with no mark means an inactive call. Activity calls are given as the source filed them. Rule for the calls: active = growth percent below 10; inactive = the rest.

Among the test systems are SR leukemia; RPMI-8226 leukemia; OVCAR-5 ovarian; SK-OV-3 ovarian; IGROV1 ovarian; OVCAR-3 ovarian; HS 578T breast; NCI/ADR-RES ovarian; OVCAR-8 ovarian; OVCAR-4 ovarian.
Common to all, as to assay: NCI-60 one-dose screen, 48 h (100 = growth as untreated, 0 = no growth, -100 = all killed)
Holding throughout (details): 10 µM

Turning to `O=C(c1ccccc1)C1CCC1`, the growth in the assay with SR leukemia is 92.7%; in the assay on RPMI-8226 leukemia it was 98.9%; in the assay with OVCAR-5 ovarian, 109%; in the assay on SK-OV-3 ovarian, 100%; in the assay with IGROV1 ovarian, 114%; in the assay on OVCAR-3 ovarian, 108%. Also, the growth with HS 578T breast is 115%; in the assay on NCI/ADR-RES ovarian, 107%.

As to `CCCC(C)OCC(=O)O` (stereo unspecified), the growth is 94.5% in the assay on SR leukemia; 97.2% with OVCAR-8 ovarian; 108% with OVCAR-5 ovarian; 84.8% in the assay with OVCAR-4 ovarian; 113% in the assay on SK-OV-3 ovarian; 105% in the assay on IGROV1 ovarian. Further, the growth in the assay on OVCAR-3 ovarian was 108%; in the assay on HS 578T breast it was 117%; in the assay with NCI/ADR-RES ovarian, 107%.

As for `CC1=NN(c2ccccc2)C(=O)/C1=C\N1CC(=O)NC1=S`, the growth in the assay with SR leukemia is 89.1%; in the assay with OVCAR-8 ovarian, 102%; with OVCAR-5 ovarian it was 119%; in the assay on OVCAR-4 ovarian, 102%; with SK-OV-3 ovarian it was 101%; in the assay on IGROV1 ovarian, 106%. For the same compound, the growth in the assay with OVCAR-3 ovarian is 111%; in the assay with NCI/ADR-RES ovarian it was 103%.

Consider `CC(C)OC(=O)c1cc(NC(=S)OC(C)C)ccc1Cl`, for which the growth was 70.2% with SR leukemia; 83.3% in the assay on RPMI-8226 leukemia; 67.2% in the assay with OVCAR-5 ovarian; 99.1% with OVCAR-4 ovarian; 95.1% in the assay with SK-OV-3 ovarian; 89.9% with IGROV1 ovarian. Also, the figures for the growth in the assay with OVCAR-3 ovarian and in the assay with NCI/ADR-RES ovarian were 93.9% and 25.8%, respectively.

Regarding `CCCCCCCCCCC1CO1` (stereo unspecified), the growth with SR leukemia was 98.5%; in the assay on OVCAR-8 ovarian, 109%; in the assay on OVCAR-5 ovarian it was 111%; with OVCAR-4 ovarian it was 98.8%; with SK-OV-3 ovarian it was 101%; in the assay with IGROV1 ovarian it was 111%. In addition, the values for the growth in the assay on OVCAR-3 ovarian, in the assay with HS 578T breast and in the assay with NCI/ADR-RES ovarian were 111%, 118% and 110%, respectively.

Regarding `CC(=O)Nc1cccc(NC(C)=O)n1`, the growth was 123% in the assay on SR leukemia; 105% in the assay with OVCAR-8 ovarian; 143% with OVCAR-5 ovarian; 112% with OVCAR-4 ovarian; 101% with SK-OV-3 ovarian; 112% in the assay on OVCAR-3 ovarian. The growth is 102% in the assay with HS 578T breast and 131% in the assay with NCI/ADR-RES ovarian.

In the case of `COc1ccc(C(C)C=O)cc1` (stereo unspecified), the growth in the assay on SR leukemia was 102%; with OVCAR-8 ovarian, 109%; in the assay with OVCAR-5 ovarian, 117%; in the assay with OVCAR-4 ovarian, 110%; with SK-OV-3 ovarian, 109%; in the assay on IGROV1 ovarian, 116%. The values for the growth in the assay with OVCAR-3 ovarian and with NCI/ADR-RES ovarian were 108% and 104%, respectively.

For the compound `Cc1ccc(S(=O)(=O)O)c(C)c1`, the growth was 95.2% in the assay with SR leukemia; 105% in the assay on OVCAR-8 ovarian; 104% in the assay with OVCAR-5 ovarian; 86.5% with OVCAR-4 ovarian; 95.7% with SK-OV-3 ovarian; 103% in the assay on IGROV1 ovarian. Besides, the growth was 110% in the assay with OVCAR-3 ovarian, 93.8% with HS 578T breast and 104% with NCI/ADR-RES ovarian.

For the compound `C/C=C/CC(C)C(O)C1C(=O)NC(CC)C(=O)N(C)CC(=O)N(C)C(CC(C)C)C(=O)NC(C(C)C)C(=O)N(C)C(CC(C)C)C(=O)NC(C)C(=O)NC(C)C(=O)N(C)C(CC(C)C)C(=O)N(C)C(CC(C)C)C(=O)N(C)C(C(C)C)C(=O)N1C` (stereo unspecified), the growth with SR leukemia was -0.0306% (active); with OVCAR-8 ovarian, 38.1%; in the assay with OVCAR-5 ovarian it was 32%; in the assay on OVCAR-4 ovarian, 29.9%; in the assay with SK-OV-3 ovarian, 40.4%; in the assay on IGROV1 ovarian, 43.9%. Also, the growth in the assay on OVCAR-3 ovarian is 17.4%; with HS 578T breast it was 45.8%; in the assay with NCI/ADR-RES ovarian it was 31.9%.

As for `CC1CC(O)CC(C)(C)C1` (stereo unspecified), the growth in the assay on SR leukemia was 106%; in the assay on OVCAR-8 ovarian it was 102%; with OVCAR-5 ovarian it was 97.1%; with OVCAR-4 ovarian it was 116%; in the assay with SK-OV-3 ovarian it was 103%; in the assay on IGROV1 ovarian, 103%. Moreover, the growth with OVCAR-3 ovarian is 93.5%; in the assay with NCI/ADR-RES ovarian, 110%.

Regarding `Cc1c(O)cccc1O`, the growth in the assay with SR leukemia was 84%; with OVCAR-8 ovarian, 106%; in the assay with OVCAR-5 ovarian it was 106%; in the assay on OVCAR-4 ovarian, 108%; in the assay with SK-OV-3 ovarian it was 97.1%; in the assay on IGROV1 ovarian, 159%. Further, the growth in the assay with OVCAR-3 ovarian was 109%; with HS 578T breast, 102%; with NCI/ADR-RES ovarian, 94.2%.

Consider `O=C(CCl)Nc1ccc2c(c1)C(=O)c1ccc(NC(=O)CCl)cc1C2=O`, for which the growth in the assay with SR leukemia is -27.1% (active); in the assay with RPMI-8226 leukemia, -40.3% (active); with OVCAR-4 ovarian, -43% (active); in the assay on SK-OV-3 ovarian, -9.68% (active); in the assay on IGROV1 ovarian, -62.1% (active); in the assay with OVCAR-3 ovarian, -93.2% (active). In addition, the growth in the assay with NCI/ADR-RES ovarian is -53.8% (active).

On to `O=C(NCO)c1ccccc1`, for which the growth with SR leukemia was 98.3%; with OVCAR-8 ovarian, 108%; in the assay on OVCAR-5 ovarian, 104%; in the assay with OVCAR-4 ovarian, 109%; in the assay on SK-OV-3 ovarian it was 104%; with IGROV1 ovarian, 97.2%. In addition, the growth with OVCAR-3 ovarian is 104%; with HS 578T breast, 111%; in the assay with NCI/ADR-RES ovarian it was 109%.

`CC1=C(/C=C/C(C)=C/C=C/C(C)=C/CO)C(C)(C)CCC1`: the growth was 94.8% with SR leukemia; 101% in the assay with OVCAR-8 ovarian; 108% in the assay on OVCAR-5 ovarian; 112% in the assay on OVCAR-4 ovarian; 114% in the assay with SK-OV-3 ovarian; 117% in the assay with IGROV1 ovarian. For the same compound, the growth in the assay on OVCAR-3 ovarian was 109%; with HS 578T breast, 105%; in the assay on NCI/ADR-RES ovarian, 103%.

Consider `COc1cc2cc(c1Cl)N(C)C(=O)C[C@H](OC(=O)[C@H](C)N(C)C(C)=O)[C@]1(C)O[C@H]1[C@H](C)[C@@H]1C[C@@](O)(NC(=O)O1)[C@H](OC)C=C/C=C(\C)C2`, for which the growth in the assay with SR leukemia is 10.2%; in the assay with RPMI-8226 leukemia it was -4.44% (active); in the assay on OVCAR-5 ovarian, 32.4%; in the assay on SK-OV-3 ovarian it was 36.1%; with OVCAR-3 ovarian it was -42.8% (active); with HS 578T breast, 9.98% (active). Also, the growth in the assay on NCI/ADR-RES ovarian is 3.31% (active).

Regarding `OCc1cccc2ccccc12`, the growth in the assay on SR leukemia was 104%; in the assay with OVCAR-8 ovarian it was 111%; in the assay on OVCAR-5 ovarian, 111%; in the assay with OVCAR-4 ovarian, 109%; in the assay on SK-OV-3 ovarian, 110%; in the assay with IGROV1 ovarian, 120%. In addition, the growth with OVCAR-3 ovarian and in the assay on NCI/ADR-RES ovarian was 105% throughout.

`CCCC(=O)Nc1ccc2c(c1)CN1C(=O)c3ccccc3C1=N2`: the growth in the assay on SR leukemia is 103%; in the assay with RPMI-8226 leukemia, 106%; in the assay with OVCAR-4 ovarian, 107%; with SK-OV-3 ovarian it was 110%; in the assay with IGROV1 ovarian, 111%; with OVCAR-3 ovarian it was 102%. Further, the values for the growth with HS 578T breast and in the assay on NCI/ADR-RES ovarian were 119% and 99.5%, respectively.
